Beta apoptosis: beta cell apoptosis inhibition; protection from apoptosis, % (test concentration not listed); hit rate 0.8% among 300,000; INS-1E cytokine-induced death, ATP luminescence, 48 h; percent of positive-control rescue, neutral wells zero;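 active = Every replicate reaches about 75%, or at least half do and their mean reaches it too, limit read from the data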;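 also: higher means more ATP so stronger rescue from cytokine killing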
Shn3 3UTR inh: Schnurri-3 reporter inhibition in Clone20 osteoblasts | Clone20 osteoblast Shn3 3'UTR firefly luciferase, 24 h | hit rate 0.52% among 360,000 | AID 588674 | inhibition, % at 12.5 µM;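 active = mean inhibition of at least 75% with every replicate also reaching 75%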
PAX8 reporter: PAX8 transcriptional activity inhibition. RMG-I TPO-luciferase reporter, SteadyGlo, 24 h. hit rate 1.2% among 360,000. inhibition, % at 12.6 µM;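 active = mean replicate inhibition at least 60% with every replicate also reaching 60%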;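 also: luciferase light reporting Pax8 driven TPO promoter activity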
Gli-Sufu block: Gli-Sufu pathway antagonism | Sufu-KO-LIGHT fibroblasts, Gli luciferase reporter luminescence | inhibition, % at 5 µM | hit rate 0.74% among 340,000 | AID 588413;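 active = inhibition above about 55%, limit read from the data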
CSC inhib: cancer stem cell inhibition | cancer stem cell-like cells viability, luminescence | hit rate 1.1% among 300,000 | AID 2717 | inhibition, % at 7.5 µM; in the data active = inhibition above about 75%; tested in HMLE shEcad cells
Mdm2-MdmX inh: human Mdm2/MdmX binding inhibition; hit rate 3% among 330,000; SaOS-2 split-luciferase Mdm2/MdmX complementation, luminescence; inhibition, % at 8 µM; O15151+Q00987;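 active = inhibition of at least 50% at 8 µM in the primary screen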
Target sequence (O15151 whole entry, looked up): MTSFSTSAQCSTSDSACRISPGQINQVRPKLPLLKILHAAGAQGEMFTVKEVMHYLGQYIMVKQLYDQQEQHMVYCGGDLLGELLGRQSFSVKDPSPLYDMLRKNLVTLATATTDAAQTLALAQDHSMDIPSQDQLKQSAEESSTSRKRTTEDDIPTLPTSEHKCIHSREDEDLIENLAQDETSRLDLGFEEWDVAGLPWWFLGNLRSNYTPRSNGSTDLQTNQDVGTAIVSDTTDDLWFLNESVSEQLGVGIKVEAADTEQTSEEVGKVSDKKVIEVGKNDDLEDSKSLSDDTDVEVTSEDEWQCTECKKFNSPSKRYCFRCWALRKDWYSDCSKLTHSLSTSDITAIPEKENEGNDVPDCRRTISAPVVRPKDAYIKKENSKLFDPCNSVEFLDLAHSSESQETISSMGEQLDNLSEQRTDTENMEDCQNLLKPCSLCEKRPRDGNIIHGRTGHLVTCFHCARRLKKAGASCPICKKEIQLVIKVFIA
Target sequence (Q00987 whole entry, looked up): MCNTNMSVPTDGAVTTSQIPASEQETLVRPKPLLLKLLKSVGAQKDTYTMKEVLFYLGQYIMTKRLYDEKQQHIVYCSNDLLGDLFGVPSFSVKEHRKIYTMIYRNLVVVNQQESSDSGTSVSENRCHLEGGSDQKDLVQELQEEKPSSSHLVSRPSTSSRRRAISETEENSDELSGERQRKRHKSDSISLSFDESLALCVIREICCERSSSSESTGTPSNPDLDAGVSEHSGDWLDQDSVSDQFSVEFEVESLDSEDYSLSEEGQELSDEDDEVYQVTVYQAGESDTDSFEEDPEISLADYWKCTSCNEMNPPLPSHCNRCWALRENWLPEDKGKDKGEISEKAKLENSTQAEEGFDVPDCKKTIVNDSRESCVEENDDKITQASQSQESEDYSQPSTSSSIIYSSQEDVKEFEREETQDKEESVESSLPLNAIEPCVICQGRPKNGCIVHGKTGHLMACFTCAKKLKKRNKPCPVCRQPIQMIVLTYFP
Gli-Sufu confirm: Gli-SUFU antagonism confirmation, single concentration | shares compounds with Gli-Sufu block | Sufu-KO-LIGHT cells, Gli luciferase reporter, luminescence | inhibition, % at 5 µM | hit rate 40% among 2,500;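 active = mean inhibition at 5 µM reaching about 45%, limit read from the data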
SufuKO cytotox: cytotoxic in Gli-SUFU antagonist counter-screen. shares compounds with Gli-Sufu block. Sufu-KO-LIGHT cells cytotoxicity, ATP luminescence. cytotoxicity, % at 5 µM. hit rate 32% among 2,500;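 active = mean cytotoxicity at 5 µM above about 25%, limit read from the data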;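 also: cells exposed to compound overnight for roughly 16 to 18 hours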
Wnt3a cs: counter-screen for Gli-SUFU antagonists: Wnt3a reporter inhibition. shares compounds with Gli-Sufu block. hit rate 20% among 2,500. AID 651995. inhibition, % at 6.25 µM. Wnt-LIGHT cells, Wnt3a-driven luciferase reporter, luminescence;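 active = mean inhibition above about 25%, limit read from the data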
Each line names hits and unclear results; the compound was inactive in the other large screens (follow-up assays come after a bar, where shown). Most compounds without a hit are left out; they make up all but 4% or so of the library.

CN(C)c1ccc(NC(=O)CN2CCC(N3CCCCC3)CC2)cc1	none | Gli-Sufu confirm inactive | SufuKO cytotox inactive | Wnt3a cs inactive
O=C(Nc1nc2ccccc2s1)c1ccc2c(c1)S(=O)(=O)c1ccccc1C2=O	none (no result: Beta apoptosis, Shn3 3UTR inh, Gli-Sufu block, CSC inhib, Mdm2-MdmX inh)
Cc1csc2ncnc(NC3CCN(Cc4ccccc4)CC3)c12	Beta apoptosis 107, Gli-Sufu block 69 | Gli-Sufu confirm 75 | SufuKO cytotox inactive | Wnt3a cs 44
CCOC(=O)[C@H](Cc1c[nH]c2ccccc12)NC(=O)CN=[N+]=[N-]	none (no result: Beta apoptosis, Shn3 3UTR inh, Gli-Sufu block, CSC inhib, Mdm2-MdmX inh)
CC(C)(C)CC(=O)Nc1cc(S(=O)(=O)N2CCCCCC2)ccc1Cl	Gli-Sufu block 60 (no result: Beta apoptosis, CSC inhib) | Gli-Sufu confirm inactive | SufuKO cytotox inactive | Wnt3a cs inactive
COc1ccc(S(=O)(=O)Nc2ccccc2Cl)cc1NC(C)=O	none | Gli-Sufu confirm inactive | SufuKO cytotox inactive | Wnt3a cs inactive
CCN(CC)CCNC(=O)c1ccc(NC(=O)c2cccc(S(=O)(=O)N3CCCCCC3)c2)cc1	none (no result: Beta apoptosis, CSC inhib, Mdm2-MdmX inh) | Gli-Sufu confirm inactive | SufuKO cytotox inactive | Wnt3a cs inactive
CCn1cc(C(=O)NCCN(C)CCc2ccccc2)c(=O)c2cc(S(=O)(=O)N(C)C)ccc21	Gli-Sufu block 69 (no result: PAX8 reporter) | Gli-Sufu confirm inactive | SufuKO cytotox inactive | Wnt3a cs inactive
C[C@H](CO)N1C[C@H](C)[C@@H](CN(C)Cc2ccccc2)Oc2ccc(NC(=O)CCC(F)(F)F)cc2C1=O	none (no result: Beta apoptosis, Shn3 3UTR inh, Gli-Sufu block, CSC inhib, Mdm2-MdmX inh)
C[C@@H]1CCCCO[C@H](CN(C)C(=O)C2CCCCC2)[C@H](C)CN([C@@H](C)CO)C(=O)c2cc(NS(C)(=O)=O)ccc2O1	none (no result: Beta apoptosis, Shn3 3UTR inh, Gli-Sufu block, CSC inhib, Mdm2-MdmX inh)
C[C@H]1CCCCO[C@H](CN(C)C)[C@@H](C)CN([C@@H](C)CO)C(=O)c2cc(N(C)C)ccc2O1	none (no result: Beta apoptosis, Shn3 3UTR inh, Gli-Sufu block, CSC inhib, Mdm2-MdmX inh)
Clc1ccc(-n2ncc3c(NCCN4CCOCC4)ncnc32)cc1	none (no result: PAX8 reporter) | Gli-Sufu confirm 66 | SufuKO cytotox inactive | Wnt3a cs 59
Cc1ccc2nc(NNC(=O)c3ccc4c(c3)OCCO4)sc2c1	none (no result: Beta apoptosis)
Cc1ccc(S(=O)(=O)Nc2ccc3c(c2)C(=O)N([C@H](C)CO)C[C@@H](C)[C@H](CN(C)S(=O)(=O)c2ccccc2)O3)cc1	none (no result: Beta apoptosis, Shn3 3UTR inh, Gli-Sufu block, CSC inhib, Mdm2-MdmX inh)
CO[C@@H]1CN(C)C(=O)c2ccc(NC(=O)NC3CCCCC3)cc2OC[C@@H](C)N(CC2CC2)C[C@H]1C	none (no result: Beta apoptosis, Shn3 3UTR inh, Gli-Sufu block, CSC inhib, Mdm2-MdmX inh)
CCN(CC)S(=O)(=O)c1cccc(NC(=O)CNc2cccc(S(=O)(=O)N3CCCC3)c2)c1	Beta apoptosis 112, Shn3 3UTR inh 87, Gli-Sufu block 73 (no result: PAX8 reporter) | Gli-Sufu confirm 75 | SufuKO cytotox 38 | Wnt3a cs inactive
COCCNC(=S)NCc1ccc2[nH]c3c(c2c1)CCCC3	Gli-Sufu block 92 (no result: Beta apoptosis) | Gli-Sufu confirm inactive | SufuKO cytotox 26 | Wnt3a cs inactive
CCCC(=O)N1C[C@H]2[C@@H](c3ccccc31)[C@H](CO)N2C(=O)CC1CC1	none (no result: Beta apoptosis, Shn3 3UTR inh, Gli-Sufu block, CSC inhib, Mdm2-MdmX inh)
O=C(NCC1CC1)[C@@H]1[C@@H](CO)[C@@H]2Cn3c(ccc(-c4ccc(F)cc4)c3=O)[C@H]1N2	none (no result: Beta apoptosis, Shn3 3UTR inh, Gli-Sufu block, CSC inhib, Mdm2-MdmX inh)
Cc1oc(-c2cccc(Cl)c2)nc1CN1CCC(C(=O)N2CCN(c3ccccc3F)CC2)CC1	Gli-Sufu block 84 | Gli-Sufu confirm inactive | SufuKO cytotox inactive | Wnt3a cs inactive
COc1ccc(-c2cnc3c(c2)C(=O)N([C@@H](C)CO)C[C@@H](C)[C@@H](CN(C)C(=O)C2CCCCC2)O3)cc1	none (no result: Beta apoptosis, Shn3 3UTR inh, Gli-Sufu block, CSC inhib, Mdm2-MdmX inh)
Cc1nc2nc(-c3cccs3)cn2nc1C	none (no result: PAX8 reporter) | Gli-Sufu confirm inactive | SufuKO cytotox inactive | Wnt3a cs inactive
COc1ccccc1OCC(=O)Nc1ccc(C(N)=O)cc1	Gli-Sufu block 69 (no result: PAX8 reporter) | Gli-Sufu confirm inactive | SufuKO cytotox inactive | Wnt3a cs inactive
CC(=O)C1=C(C)NC(SCC(=O)c2ccc(F)cc2)=C(C#N)C1c1ccco1 (stereo not drawn)	none (no result: PAX8 reporter)
COc1ccc(S(=O)(=O)N(C)C[C@@H]2OCCCC[C@H](C)Oc3ccc(NS(=O)(=O)c4ccc(C)cc4)cc3C(=O)N([C@@H](C)CO)C[C@@H]2C)cc1	none (no result: Beta apoptosis, Shn3 3UTR inh, Gli-Sufu block, CSC inhib, Mdm2-MdmX inh)
COc1cccc(C#Cc2ccc3c(c2)O[C@H](CN(C)C)[C@@H](C)CN([C@H](C)CO)S3(=O)=O)c1	none (no result: Beta apoptosis, Shn3 3UTR inh, Gli-Sufu block, CSC inhib, Mdm2-MdmX inh)
O=C(COc1ccc2c3c(c(=O)oc2c1)CCCC3)NCCCN1CCOCC1	Gli-Sufu block 94 | Gli-Sufu confirm inactive | SufuKO cytotox inactive | Wnt3a cs inactive
Cc1csc2nc(O)c(C(=O)NC3CCCCCC3)c(=O)n12	none (no result: Beta apoptosis)
O=C(COc1ccccc1)N1CCN(c2nnc(-c3ccccc3)c3ccccc23)CC1	Gli-Sufu block 96 | Gli-Sufu confirm inactive | SufuKO cytotox inactive | Wnt3a cs inactive
O=[N+]([O-])c1cc(/C=N/N/C(=N/c2ccccn2)c2ccccn2)ccc1O	Gli-Sufu block 79 | Gli-Sufu confirm inactive | SufuKO cytotox 27 | Wnt3a cs inactive
CCN(CC)S(=O)(=O)c1cccc(NC(=O)/C=C/c2cccc([N+](=O)[O-])c2)c1	none (no result: Mdm2-MdmX inh) | Gli-Sufu confirm inactive | SufuKO cytotox inactive | Wnt3a cs inactive
N#Cc1cccc(NC(=O)CNc2cccc(S(=O)(=O)N3CCCC3)c2)c1	Gli-Sufu block 66 | Gli-Sufu confirm inactive | SufuKO cytotox inactive | Wnt3a cs inactive
COCCNC(=O)c1cccc(OC2CCN(Cc3ccc(C(=O)OC)cc3)CC2)c1	Gli-Sufu block 60 (no result: Beta apoptosis) | Gli-Sufu confirm inactive | SufuKO cytotox inactive | Wnt3a cs inactive
CN(C)C(=O)[C@H]1[C@H](CO)[C@H]2Cn3c(ccc(C4=CCCC4)c3=O)[C@H]2N1Cc1ccc2c(c1)OCO2	none (no result: Beta apoptosis, Shn3 3UTR inh, Gli-Sufu block, CSC inhib, Mdm2-MdmX inh)
COc1ccc(C(=O)NCC(=O)N2CCCCC2)cc1OC	none
O=c1c2ccccc2nc2n1C(CSCc1ccc(Cl)cc1Cl)CS2 (stereo not drawn)	none (no result: PAX8 reporter) | Gli-Sufu confirm inactive | SufuKO cytotox 33 | Wnt3a cs inactive
O=C(NCCCN1CCOCC1)c1ccc2c(=O)n(Cc3ccc(Cl)cc3)c(=S)[nH]c2c1	none (no result: Beta apoptosis) | Gli-Sufu confirm inactive | SufuKO cytotox 25 | Wnt3a cs inactive
CCc1c(C)nc2ncnn2c1NCCc1ccc(OC)cc1	Beta apoptosis 97, Gli-Sufu block 62 (no result: PAX8 reporter) | Gli-Sufu confirm 61 | SufuKO cytotox 39 | Wnt3a cs inactive
COCC(=O)Nc1ccc2c(c1)OC[C@@H](C)N(Cc1cc(-c3ccccc3)on1)C[C@@H](C)[C@H](OC)CN(C)C2=O	none (no result: Beta apoptosis, Shn3 3UTR inh, Gli-Sufu block, CSC inhib, Mdm2-MdmX inh)
C=CCn1c(SCn2nnc3ccccc3c2=O)nc2scc(-c3cccs3)c2c1=O	none (no result: PAX8 reporter) | Gli-Sufu confirm inactive | SufuKO cytotox inactive | Wnt3a cs inactive
CC(C)c1nnc(NC(=O)COc2ccc3c(c2)OCO3)s1	none
CC(C)Cn1c(N)c(C(=O)COC(=O)c2cc(-c3ccccc3)nc3ccccc23)c(=O)n(C)c1=O	none

High-throughput results: PubChem, several laboratories
